Hits are enriched below; roughly 14% of the tested compounds scored in any of these assays.
Marburg entry inh – blocks Marburg virus binding to or entry into cells. Potency, µM (titrated, usually from 37.8 µM), without a hit: at the highest dose activity change, negative = inhibition, usual class: inhibitors. 1.8% of 300,000 active. AID 540276. Marburg virus pseudotyped entry inhibition, cell reporter; calls by dose curve; tested in HEK293 cells; note: potency is the fitted concentration of half-maximal effect
Lassa entry inh – Lassa virus entry inhibition; Lassa virus pseudotype entry inhibition, cell reporter; Potency, µM (doses to about 37.9 µM), without a hit: at the top dose activity change, negative = inhibition, usual class: inhibitors; 1.2% of 300,000 active; AID 540256; calls by dose curve; tested in HEK293 cells; note: potency is the fitted concentration of half-maximal effect; nearly all actives have a fitted effect of over 50% in size
HCMV antiviral – inhibitors of human cytomegalovirus; HFF cells, HCMV-luciferase reporter, 72 h; hits give low values; activity change, negative = inhibition, % at 57.5 µM; 4.5% of 410,000 active; in the data active = activity change below about -60%; inconclusive = no clear call, values can overlap the other calls; inactive = above about -39%
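HFF cells seeded 16 h at 37C, treated with compounds, infected with luciferase-reporter HCMV at MOI 1 PFU/cell; luciferase read at 72 h post infection, normalized to buffer-only and Salinomycin controls.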
HCV inhibitor – blocks hepatitis C virus. Potency, µM (top dose mostly 41.8 µM), without a hit: top-dose activity change, negative = inhibition, most hits filed as inhibitors. Huh7.5.1 HCVcc-Cre infection, luciferase reporter, 44 h. 3.4% of 340,000 active; note: potency is the fitted concentration of half-maximal effect
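Seed cells (1,000/well) for 4 h; treat with compound and infect with HCVcc-Cre, moi about 0.5. Incubate 44 h, then detect luciferase activity.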
Pf growth 96h – inhibits malaria parasite growth, 96 h; Potency, µM (series often up to 28.7 µM), without a hit: at the highest dose activity change, negative = inhibition, most hits filed as inhibitors; 6.9% of 320,000 active; P. falciparum luciferase reporter growth, 96 h; note: potency is the fitted concentration of half-maximal effect
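Two-generation exposure (96 h) targets delayed-death phenotype. Reporter parasites carrying integrated firefly luciferase, in red cells at 2% hematocrit and 0.05% parasitemia final, kept at 37 C, 5% CO2; luminescence loss indicates inhibition.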
Pf growth 48h – P. falciparum growth inhibition at 48 hours (one generation). P. falciparum luciferase growth in erythrocytes, 48 h. Potency, µM (highest dose often 28.7 µM), inactives show top-dose activity change, negative = inhibition, hits mostly inhibitors. 5.9% of 310,000 active. AID 504832; note: potency is the fitted concentration of half-maximal effect
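Luciferase-expressing P. falciparum in infected erythrocytes (2% hematocrit, 0.1% parasitemia final) in RPMI 1640/0.5% Albumax were exposed to compound for 48 hours at 37 C, 5% CO2; growth read as luminescence.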
Numbers without * were called inactive; ? = inconclusive; . = no result given; [ ] = dose if it differs, or a comment. Unless noted, calls come from the whole dose curve; as a rule, active = well fitted inhibition curve with a large enough effect; inconclusive = small, poorly fitted or top-dose-only effect, or another doubt; inactive = no such curve, though single readings can be large or run the other way. % is set by controls: 0 for no effect and ±100 for the full control effect.

SMILES	Marburg entry inh	Lassa entry inh	HCMV antiviral	HCV inhibitor	Pf growth 96h	Pf growth 48h
CC(C)[C@@H]1Cc2[nH]c(=O)[nH]c(=O)c2[C@H](c2ccc(F)cc2)O1	.	.	8.8	.	.	.
Cc1oc(C(C)(C)C)cc1C(=O)NC1CCN(Cc2ccccc2)CC1	10µM*	?	-25.1	?	2.8%	1.5%
CC1(C)Cc2c(cnn2-c2ccccc2)C(NC(=O)CCCN2CCCCC2=O)C1 (stereo not drawn)	-0.2%	8.3%	-13.2	-21.9%	6.57µM*	-8.3%
CCN1C(=O)/C(=C/c2ccc(C)s2)NC1=S	18.8%[46.1 µM]	5.5%	-23.2	6.3%	.	8.3%
Cn1c(SCc2cccc([N+](=O)[O-])c2)nc2ccccc2c1=O	?	-18.5%	?	-25.1%	10.4µM*	5.22µM*
CCOC(=O)[C@]12Cc3c(cc(OC)c(OC)c3OC)[C@H]1N(CCC(=O)OC)C(=O)c1ccccc12	.	.	-108.4*	.	.	.
O=C(/C=C/c1ccco1)N(Cc1ccc(Cl)cc1)C1CCS(=O)(=O)C1 (stereo not drawn)	-20.9%[46.1 µM]	-1.9%[46.1 µM]	-22.6	1.12µM*	?	-0.8%
CC(C)Oc1cccc(-c2cc(C(=O)N3CCN(c4ncccn4)CC3)c3ccccc3n2)c1	.	.	74.9	.	9.28µM*	.
CCCc1cc(=O)c2c(O)ccc(OC)c2o1	6.7%	17.8%	23.8	?	-22.5%	?
CCOC(=O)C1=C(C)OC(N)=C(C#N)C1c1c(C)nn(-c2ccccc2)c1Cl (stereo not drawn)	?	-18.6%	28.9	-3.1%	7.0%	?
COc1ccc(NC(=O)CN(C)C(=O)c2cc(-c3ccccc3)nc3ccccc23)cc1	?	?	-16.9	-4.0%	-0.7%	?
O=C(c1ccc(Cl)c([N+](=O)[O-])c1)N(Cc1ccc(Cl)cc1)C1CCS(=O)(=O)C1 (stereo not drawn)	?	-12.3%	-60.1*	?	?	-8.1%
Cc1cc(C)c(C)c(OCCCCN(C)Cc2ccccc2)c1	.	.	-34.4	0.2%	13.1µM*	?
CCN1/C(=C/c2ccc3cccc(C)c3[n+]2CC)Sc2ccccc21	2.59µM*	6.51µM*	-103.6*	6.31µM*	?	?
CCCCCC(=O)Nc1nc(C)c(-c2csc(Nc3ccccc3OCC)n2)s1	.	.	-6.8	3.7%	?	?
Cc1nn(C(C)C(=O)NCCc2cccs2)c(=O)c2nn(-c3ccccc3)c(C)c12 (stereo not drawn)	.	.	?	6.9%	13.1µM*	10.9%
CC(C)(C)C1c2[nH]c3ccccc3c2CCN1CCCn1cccn1 (stereo not drawn)	?	-22.6%[46.1 µM]	51.1	4.1%	5.86µM*	?
COc1ccc2c(CC(=O)Nc3cccc(S(=O)(=O)N4CCOCC4)c3)coc2c1	?	-28.7%	-26.6	?	2.33µM*	?
COc1ccc(CCn2nnnc2C2(c3ccc(C)cc3)CC2)cc1	-4.9%	-20.8%	.	.	.	.
CCCCNC(=O)N[C@H]1CC[C@@]23CCCN2C(=O)CCC[C@H]3C1Cc1ccccc1 (stereo partly drawn)	.	.	-6.1	.	.	.
COc1ccc2[nH]c(=O)c(CN(Cc3cccs3)S(=O)(=O)c3c(C)ccc4nsnc34)cc2c1	?	13µM*	-102.5*	11.2µM*	.	.
COc1ccc(Oc2nc(C)cc(C)c2S(C)(=O)=O)cc1	-0.1%	-1.5%	-3.9	21.3%	61.6%	10.7%
Cc1cc(Nc2cc(F)ccc2C)nc(-n2nc(C)cc2C)n1	.	?	-80.0*	.	.	.
Cc1cc(=O)[nH]c(Nc2ccc(C(=O)OC(C)C)cc2)n1	23.8%	?	-36.8	-15.9%	2.62µM*	?
COC(=O)c1[nH]c2ccc(C)cc2c1NC(=O)CN1CCC(C)CC1	3.6%	-26.4%	-30.4	?	?	-17.7%
SMILES	Marburg entry inh	Lassa entry inh	HCMV antiviral	HCV inhibitor	Pf growth 96h	Pf growth 48h
CCCCC(CC)CNC(=O)CCCn1c(=O)[nH]c2ccsc2c1=O (stereo not drawn)	8.2%[46.1 µM]	?	-20.8	.	.	.
Nc1ccccc1SSc1ccccc1N	.	.	45.0	-8.6%	?	?
Cc1ccc(C(=O)CSc2nc(-c3ccccc3)nc3c2CCCC3)cc1C	11.1%[46.1 µM]	19.8%[46.1 µM]	-4.0	.	.	.
O=C1O/C(=C/Br)CCC1c1cccc2ccccc12 (stereo not drawn)	10µM*	20.6µM*	.	.	.	.
O=C(CCNNC(=O)c1ccncc1)NCc1ccccc1	?	?	-103.1*	13.8%[8.37 µM]	?	-8.4%
Cc1cccc(NS(=O)(=O)c2cccc(C(=O)NCC(c3ccco3)N(C)C)c2)c1 (stereo not drawn)	-15.2%	-5.5%	-30.4	-2.8%	-18.1%	?
O=S(=O)(NCCc1csc2nc(-c3ccc(F)cc3)nn12)c1ccc(Br)cc1	.	8.0%[46.1 µM]	0.5	.	.	.
CC(C)c1ccc(/C=N/NC(=O)c2cccc(Cl)c2)cc1	?	?	70.5	7.08µM*	?	8.1%
CN(C)S(=O)(=O)N1CCC(Oc2cccc(C(=O)N3CCCCCCC3)c2)CC1	-0.9%	11.2µM*	.	?	-16.8%	?
Cc1ccc(S(=O)(=O)N2CCN(c3ncnc4scc(-c5ccccc5)c34)CC2)cc1	?	11.2µM*	0.0	?	.	.
COc1cccc(OCCCN2CCN(S(=O)(=O)c3ccc(NC(C)=O)cc3)CC2)c1	6.51µM*	8.2µM*	-80.5*	12.6µM*	?	.
COc1ccc(CCNC(=O)COc2ccc(S(=O)(=O)NC3CCCCC3)cc2Cl)cc1OC	?	-5.4%	-62.3*	?	10.4%	11.7µM*
Cc1cc(NC(=O)CCC(=O)N(CC(=O)NC2CCCC2)c2ccc(C)c(F)c2)no1	7.5%[46.1 µM]	20.7%[46.1 µM]	1.7	4.2%	-4.7%	-16.8%
CC1(C)Cc2c(cnn2-c2ccccc2)C(NC(=O)CCN2CCCC2=O)C1 (stereo not drawn)	.	.	?	-20.0%	14.7µM*	10.3%
COc1ccc(CC(=O)Nc2nnc(C(C)(C)C)s2)cc1OC	?	?	-28.4	?	4.65µM*	-14.5%
COc1ccccc1/C=C1/SC(=O)N(CCC(=O)Nc2ccc(S(=O)(=O)Nc3nccs3)cc2)C1=O	7.5%	17.3%	3.8	?	13.1µM*	-21.4%
O=C(Nc1ccc(S(=O)(=O)N2CCCC2)cc1)c1ccc([N+](=O)[O-])o1	.	.	.	2.82µM*	.	.
O=C(C(=O)N1CCN(C(=O)c2ccco2)CC1)c1ccccc1	.	.	15.4	.	.	.
CCOC(=O)[C@H]1[C@H]2COc3ccc(Cl)cc3[C@@H]2N2C(=O)CN(Cc3ccc(F)cc3)C(=O)[C@@]12C	.	.	-3.3	-23.4%	?	?
COc1cc(/C(C)=N/NC(=O)Cc2c(C)[nH][nH]c2=O)ccc1O	28.8%	16.0%	-66.6*	12.8%	19.5%	-4.9%
O=C(CCN1C(=O)/C(=C/C=C/c2ccccc2)SC1=S)Nc1cccnc1	?	-0.8%	19.8	?	8.3%	48.4%
Cc1cccc(-c2noc(-c3ccc(N4CCOCC4)c([N+](=O)[O-])c3)n2)c1	?	2.6%[46.1 µM]	-22.7	.	.	.
CO[C@H]1OC2O[C@@]3(C)CC[C@H]4[C@H](C)CC[C@@H]([C@H]1C)[C@@]24OO3 (stereo partly drawn)	.	.	.	.	0.0048µM*	0.0048µM*
COc1ccc(C2CC(c3cccc(F)c3)=NN2c2ccc(S(N)(=O)=O)cc2)cc1 (stereo not drawn)	-0.1%	.	4.2	?	.	.

Screening data (PubChem)
